Assay results from PubChem BioAssay (EPA / NIEHS).
Active and inactive are the calls of the source. The calls were made as follows: active = hit-call score of the fitted dose curve at least 0.9, where 1 is the maximum; inactive = score below 0.9.

Assay: APR_HepG2_CellLoss_72hr: Apredica 72-hour HepG2 Assay for Cell Loss (AID 2282915)
Details: high-content imaging
Procedure: APR_HepG2_72hr is a cell-based, multiplexed-readout assay that uses HepG2, a human liver cell line, with measurements taken at 72 hours after chemical dosing in a 384-well plate.APR_HepG2_CellLoss_72hr is one of 10 assay component(s) measured or calculated from the APR_HepG2_72hr assay. It is designed to make measurements of cell number, a form of viability reporter, as detected with fluorescence intensity signals by HCS Fluorescent Imaging technology.Data from the assay component APR_HepG2_CellLoss_72hr was analyzed into 1 assay endpoint. This assay endpoint, APR_HepG2_CellLoss_72hr, was analyzed with bidirectional fitting relative to DMSO as the negative control and baseline of activity. Using a type of viability reporter, measures of all nuclear dna for gain or loss-of-signal activity can be used to understand the viability at the cellular-level. Furthermore, this assay endpoint can be referred to as a secondary readout, because this assay has produced multiple assay endpoints where this one serves a viability function. To generalize the intended target to other relatable targets, this assay endpoint is annotated to the cell cycle intended target family, where the subfamily is proliferation.
Cells were treated with dimethyl sulfoxide (DMSO) as a solvent control at a final concentration of 0.5% v/v or with compounds in DMSO with a resulting final DMSO concentration of 0.5% v/v. Compound treatment was done at concentrations of 0.39, 0.78, 1.56, 3.12, 6.24, 12.5, 25, 50, 100, and 200 uM in duplicate on each plate. Cells were treated with compounds for 1, 24, or 72 hr. Carbonyl […] m-chloro-phenylhydrazone (CCCP) and taxol were used as positive controls for mitochondrial function and cytoskeletal stability, respectively; DMSO served as the negative control for this experiment. Cells were fixed by the direct addition of 50 uL formaldehyde in Hank's Balanced Salt Solution (HBSS) to a final concentration of 3.7%. After incubation in the fixation medium for 30 min at room temperature (293-298 K), cells were rinsed twice with HBSS and treated with cell permeabilization buffer (16 uL of 0.5% Triton X-100) for 10 min at room temperature (293-298 K) before labeling. For mitochondrial membrane potential and mitochondrial measurements, pre-fixed cells were incubated with 50 uL of MitoTracker Red CMXRos (Invitrogen) at a concentration of 250 nM for 30 min before fixation. In the remaining cases, post-fixed cells were labeled by incubation with a multiplexed mixture of primary antibodies in HBSS for 60 min at room temperature (293-298 K) to detect immunoreactivity of c-Jun (1:500), phospho-histone H3 (1:100), phospho-histone H2A.x (1:200), p53 (1:400), alpha-tubulin (1:200) and Hoechst 33342 (2 ug/mL). Cells were labeled for multiplexed imaging on two separate plates: a) Hoechst 33342, MitoTracker Red, phospho-histone H3, and alpha-tubulin, and b) Hoechst 33342, phospho-histone H2A.x, and c-Jun. A final rinse with HBSS (50 uL) was performed before analysis. The primary and secondary antibodies for the proteins were phospho-histone H3 (rabbit anti-phospho-histone H3 and FITC-donkey anti-rabbit IgG), phospho-histone H2A.x (mouse anti-phospho-histone H2A.x and FITC-donkey anti-mouse IgG), c-Jun (rabbit anti-phospho-c-Jun and Cy3-donkey anti-rabbit IgG), p53 (sheep anti-p53 and Cy5-donkey anti-sheep IgG), alpha-tubulin (mouse anti-alpha-tubulin and Cy5-donkey anti-mouse IgG). These antibodies are available as the CellCiphr HepG2 assay kit (Millipore).Digital images of each well were captured using a Cellomics ArrayScan VTI (Thermo Scientific Cellomics) (0.8 NA objective, 0.63x optical coupler, and XF-93 filter set) at 20x magnification. The images were acquired using the autofocus feature of the ArrayScan instrument, which entails the following steps. First, the camera focuses on channel 1 (Hoechst 33342), where nuclei are identified. Second, a Z offset of 1 um is used for capturing mitochondria (MitoTracker Red). […]
With `CC(Cc1ccc(OCC(=O)O)cc1)NCC(O)c1csc(C(F)(F)F)n1` (stereo not given) the outcome was “inactive”. In the case of `ClC1=C(Cl)C2(Cl)C3C(Cl)C(Cl)CC3C1(Cl)C2(Cl)Cl` (stereo not given), the AC50 is reported as 60.9 µM (active). For `CCOS(=O)(=O)OCC`, the outcome was “inactive”. With `Nc1ccc2ccccc2c1` the outcome was “inactive”. With `CCOP(=S)(Oc1ccc([N+](=O)[O-])cc1)c1ccccc1` (stereo not given) the AC50 was 27.7 µM (active). With `CC(C)(C)OOC(C)(C)C` the outcome was “inactive”. With `c1ccc2c(c1)Nc1ccccc1S2` the AC50 was 47 µM (active). For `O=P(Oc1ccccc1)(Oc1ccccc1)Oc1ccccc1`, the AC50 was 63.2 µM (active). For `c1nc[nH]n1`, the outcome was “inactive”. In the case of `Cc1cccc(N)c1`, the outcome is reported as “inactive”. For `O=C(O)C1C(C(=O)O)C2(Cl)C(Cl)=C(Cl)C1(Cl)C2(Cl)Cl` (stereo not given), the outcome was “inactive”. For `Cc1ccc(N)cc1N`, the outcome was “inactive”. In the case of `CC(Cl)(Cl)C(=O)O`, the outcome is reported as “inactive”. For `Cc1ccc([N+](=O)[O-])cc1C`, the outcome was “inactive”. With `Cc1ccc(O)cc1C` the outcome was “inactive”. In the case of `CCCCCCCc1ccc(O)cc1`, the outcome is reported as “inactive”. In the case of `ClC(Cl)(Cl)c1ccccc1`, the outcome is reported as “inactive”. In the case of `CC(C)(C)c1ccc(O)cc1`, the outcome is reported as “inactive”. In the case of `O=[N+]([O-])c1ccccc1`, the outcome is reported as “inactive”. In the case of `ClC(Cl)c1ccccc1`, the outcome is reported as “inactive”. In the case of `CCCCc1ccccc1`, the outcome is reported as “inactive”. With `c1cc2c3c(cccc3c1)CC2` the outcome was “inactive”. In the case of `CCC(C)(C)c1ccc(O)cc1`, the AC50 is reported as 108 µM (active). In the case of `CCC1(c2ccccc2)C(=O)N=C(O)NC1=O` (stereo not given), the outcome is reported as “inactive”. In the case of `O=C(O)C(Cl)Cl`, the outcome is reported as “inactive”. For `c1ccc(OP(Oc2ccccc2)Oc2ccccc2)cc1`, the outcome was “inactive”. For `CCN(CC)c1ccccc1`, the outcome was “inactive”. In the case of `O=P1(N(CCCl)CCCl)NCCCO1` (stereo not given), the outcome is reported as “inactive”. For `[N-]=[N+]=[N-]`, the outcome was “inactive”. In the case of `CCCN(CCC)c1c([N+](=O)[O-])cc(C(C)C)cc1[N+](=O)[O-]`, the AC50 is reported as 43.1 µM (active). With `COCCOCCO` the outcome was “inactive”. In the case of `OCC1CO1` (stereo not given), the outcome is reported as “inactive”. With `Nc1cc2c3c(c1)C(c1ccccc1)=N[C@@H](NC(=O)c1cccnc1)C(=O)N3CC2` the outcome was “inactive”. With `CCOP(=S)(OCC)SCSCC` the outcome was “inactive”. With `CCCCN(CCCC)SN(C)C(=O)Oc1cccc2c1OC(C)(C)C2` the AC50 was 56.8 µM (active). In the case of `CN(C)C(=O)Cl`, the outcome is reported as “inactive”. With `CCOC(=O)c1ccccc1C(=O)OCC` the outcome was “inactive”. In the case of `CSC(C)(C)C=NO`, the outcome is reported as “inactive”. With `CCNc1nc(Cl)nc(NC(C)(C)C)n1` the outcome was “inactive”. For `O=[N+]([O-])c1ccc(Cl)c(Cl)c1`, the outcome was “inactive”.
